According to PubChem BioAssay (Tox21):
Records with an inconclusive call do not appear. Calls of active or inactive are those of the source. Unless noted, calls follow the shape of the dose curve; as a rule, active = well fitted curve in the direction sought with a large enough effect in the repeat runs; inconclusive = weak or mixed curves; inactive = no such curve, though single readings can be large; an effect the other way counts as inactive or inconclusive.

Experiments:
[1] = A CellTox Green Cytotoxicity Assay to monitor cytotoxicity in HepG2 cells - 0 hour (AID 1224882); also: nearly all actives have a fitted effect of over 35% in size
Method in brief: (§1)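 HepG2, 600 cells/well premixed w/ CellTox Green; 5 h settle, 37 C/5% CO2; pintool cpd add (DMSO); 37 C, 40 h; fluorescence read at 0, 8, 16, 24, 32, 40 h.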

[2] = A CellTox Green Cytotoxicity Assay to monitor cytotoxicity in HEK293 cells - 8 hour (AID 1224884); also: nearly all actives have a fitted effect of over 35% in size
Method in brief: (§2)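 Read-out: fluorescence of a cell-impermeant cyanine dye staining DNA of dead cells, proportional to cytotoxicity. HEK293, 600 cells/well with reagent, compound (23 nL DMSO) added after 5 h; reads at 0, 8, 16, 24, 32, 40 h.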

[3] = qHTS RealTime-Glo MT Cell Viability Assay in HepG2 cells - 16 hour (AID 1224885); also: nearly all actives have a fitted effect of over 50% in size
Method in brief: (§3)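 Viability was tracked continuously by NanoLuc luminescence from prosubstrate reduced by living HepG2 cells, at successive time points over 40 h of compound exposure. Cells with reagent were preincubated 5 h at 37 °C before compound addition.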

[4] = qHTS RealTime-Glo MT Cell Viability Assay in HEK293 cells - 24 hour (AID 1224886); also: top concentration of the series differs between compounds; nearly all actives have a fitted effect of over 50% in size
Method in brief: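 Viability tracked continuously by luminescence as live cells reduce a prosubstrate for NanoLuc; HEK293 cells preincubated 5 h, compound-treated at 37 C, and read at 0, 8, 16, 24, 32 and 40 h.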

[5] = qHTS RealTime-Glo MT Cell Viability Assay in HEK293 cells - 8 hour (AID 1224887); also: top concentration of the series differs between compounds; nearly all actives have a fitted effect of over 50% in size
Method in brief: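 Luminescence readout at each listed time point; HEK293, 600 cells/well, RealTime-Glo MT reagent added with cells; compounds pinned (23 nL in DMSO) after 5 h at 37 C; continuous culture at 37 C.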

[6] = A CellTox Green Cytotoxicity Assay to monitor cytotoxicity in HEK293 cells - 16 hour (AID 1224888); also: nearly all actives have a fitted effect of over 35% in size
Method in brief: as §2

[7] = qHTS RealTime-Glo MT Cell Viability Assay in HepG2 cells - 0 hour (AID 1224889); also: nearly all actives have a fitted effect of over 50% in size
Method in brief: as §3

[8] = A CellTox Green Cytotoxicity Assay to monitor cytotoxicity in HepG2 cells - 8 hour (AID 1224890); also: nearly all actives have a fitted effect of over 45% in size
Method in brief: as §1

[9] = qHTS assay to identify small molecule antagonists of the estrogen receptor alpha (ER-alpha) signaling pathway using the BG1 cell line in the presence of 0.1 nM 17-beta-estradiol - cell viability counter screen (AID 1259241); also: nearly all actives have a fitted effect of over 40% in size
Method in brief: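 Following 5 days in phenol red-free medium with charcoal-stripped serum, VM7Luc4E2 cells received test compounds alongside 0.1 nM 17beta-estradiol (final) at 37C for 22 hr. Live cells were then quantified via protease-substrate fluorescence.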

[10] = qHTS assay to identify small molecule antagonists of the androgen receptor (AR) signaling pathway using the MDA cell line in the presence of 0.5 nM R1881 - cell viability counter screen (AID 1259242); also: nearly all actives have a fitted effect of over 45% in size
Method in brief: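 Live-cell protease fluorescence, CellTiter-Fluor, 30 min at 37C. Cells: MDA-kb2, 3,000/well, preincubated 5 hr. Compounds plus 0.5 nM R1881 final, 16 hr, 37C, 0% CO2.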

[11] = target: Estrogen receptor (Homo sapiens) (UniProt P03372); test: qHTS assay to identify small molecule antagonists of the estrogen receptor alpha (ER-alpha) signaling pathway using the BG1 cell line in the presence of 0.1 nM 17-beta-estradiol (AID 1259244); also: nearly all actives have a fitted effect of over 50% in size
Chain of Estrogen receptor (Homo sapiens) (P03372 whole entry, looked up): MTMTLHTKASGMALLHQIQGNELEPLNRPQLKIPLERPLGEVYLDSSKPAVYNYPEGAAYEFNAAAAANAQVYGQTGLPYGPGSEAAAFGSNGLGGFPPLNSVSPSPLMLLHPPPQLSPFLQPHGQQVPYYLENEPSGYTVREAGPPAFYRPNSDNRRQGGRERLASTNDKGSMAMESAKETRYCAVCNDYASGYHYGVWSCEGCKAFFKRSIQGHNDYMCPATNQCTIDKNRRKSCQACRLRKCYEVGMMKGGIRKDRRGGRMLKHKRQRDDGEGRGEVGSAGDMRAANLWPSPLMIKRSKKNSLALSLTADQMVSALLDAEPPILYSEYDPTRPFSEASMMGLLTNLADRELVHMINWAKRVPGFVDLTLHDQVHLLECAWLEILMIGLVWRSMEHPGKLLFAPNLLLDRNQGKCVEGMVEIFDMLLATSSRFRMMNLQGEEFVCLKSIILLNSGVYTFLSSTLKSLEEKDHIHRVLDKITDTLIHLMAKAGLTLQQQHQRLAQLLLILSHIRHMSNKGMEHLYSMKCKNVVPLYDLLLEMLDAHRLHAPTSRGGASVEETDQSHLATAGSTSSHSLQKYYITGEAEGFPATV
Method in brief: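 Luminescence after ONE-Glo (30 min, room temperature) measured ERE-luciferase activity in VM7Luc4E2 cells treated 22 h with compound and 0.1 nM final 17beta-estradiol as stimulator.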

[12] = qHTS assay to identify small molecule HDAC inhibitors (AID 1259364);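 also: wild-type HCT-116 cells with endogenous class I/II HDAC activity; top concentration of the series differs between compounds; nearly all actives have a fitted effect of over 45% in size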
Method in brief: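 HCT-116 (wild type), 1,500 cells/well, overnight; compound 2 hr 37C 5% CO2; HDAC-Glo I/II reagent 30 min RT; luminescence readout.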

[13] = qHTS assay to identify small molecule HDAC inhibitors - cell viability counter screen (AID 1259365)
Method in brief: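 HCT-116 wild-type, overnight attachment; 2hr drug exposure, 37C; CellTiter-Glo luminescent ATP readout after 30min RT.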

[14] = qHTS assay to identify small molecule agonists of the sonic hedgehog signaling (Shh) pathway - cell viability counter screen (AID 1259366); also: nearly all actives have a fitted effect of over 50% in size
Method in brief: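 Compounds in DMSO were pin-transferred onto 3T3 Gli1-Luc cells that had settled 4hr; plates then stood 24hr at 37C and 5% CO2. One hour before the end, CellTiter-Fluor was added and fluorescence recorded.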

[15] = qHTS assay to identify small molecule antagonists of the sonic hedgehog signaling (Shh) pathway - cell viability counter screen (AID 1259367); also: nearly all actives have a fitted effect of over 55% in size
Method in brief: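 CellTiter-Fluor signal in conditioned medium-stimulated 3T3 Gli1-Luc cells, 23 hr compound exposure, 37C.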

[16] = qHTS assay to identify small molecule agonists of the sonic hedgehog signaling (Shh) pathway (AID 1259368; calls by dose curve;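 also: NIH/3T3-derived 3T3Gli1-Luc cells carrying a stable Gli1-driven firefly luciferase reporter; series mostly up to about 92 µM; nearly all actives have a fitted effect of over 15% in size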)
Method in brief: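 Read-out: firefly luciferase luminescence from a Gli1 response element reporter stably integrated in NIH/3T3-derived 3T3Gli1-Luc cells, measured 30 min at room temperature after reagent addition. Compound exposure lasted 24 hr at 37 C, 5% CO2.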

[17] = qHTS assay to identify small molecule antagonists of the sonic hedgehog signaling (Shh) pathway (AID 1259369; calls by dose curve; also: nearly all actives have a fitted effect of over 45% in size; also: potency is read from the fitted curve at half-maximal effect)
Method in brief: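 Luminescence readout: firefly Luc under Gli1 response element in 3T3Gli1-Luc cells (NIH/3T3 clone). Antagonist mode, stimulation by conditioned medium; compound exposure 24hr at 37 C, 5% CO2.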

[18] = A CellTox Green Cytotoxicity Assay to monitor cytotoxicity in HepG2 cells - 32 hour (AID 1224883); also: nearly all actives have a fitted effect of over 50% in size
Method in brief: as §1

[19] = target: Androgen receptor (Homo sapiens) (UniProt P10275); test: qHTS assay to identify small molecule antagonists of the androgen receptor (AR) signaling pathway using the MDA cell line in the presence of 0.5 nM R1881 (AID 1259243); also: nearly all actives have a fitted effect of over 50% in size
Chain of Androgen receptor (Homo sapiens) (P10275 whole entry, looked up): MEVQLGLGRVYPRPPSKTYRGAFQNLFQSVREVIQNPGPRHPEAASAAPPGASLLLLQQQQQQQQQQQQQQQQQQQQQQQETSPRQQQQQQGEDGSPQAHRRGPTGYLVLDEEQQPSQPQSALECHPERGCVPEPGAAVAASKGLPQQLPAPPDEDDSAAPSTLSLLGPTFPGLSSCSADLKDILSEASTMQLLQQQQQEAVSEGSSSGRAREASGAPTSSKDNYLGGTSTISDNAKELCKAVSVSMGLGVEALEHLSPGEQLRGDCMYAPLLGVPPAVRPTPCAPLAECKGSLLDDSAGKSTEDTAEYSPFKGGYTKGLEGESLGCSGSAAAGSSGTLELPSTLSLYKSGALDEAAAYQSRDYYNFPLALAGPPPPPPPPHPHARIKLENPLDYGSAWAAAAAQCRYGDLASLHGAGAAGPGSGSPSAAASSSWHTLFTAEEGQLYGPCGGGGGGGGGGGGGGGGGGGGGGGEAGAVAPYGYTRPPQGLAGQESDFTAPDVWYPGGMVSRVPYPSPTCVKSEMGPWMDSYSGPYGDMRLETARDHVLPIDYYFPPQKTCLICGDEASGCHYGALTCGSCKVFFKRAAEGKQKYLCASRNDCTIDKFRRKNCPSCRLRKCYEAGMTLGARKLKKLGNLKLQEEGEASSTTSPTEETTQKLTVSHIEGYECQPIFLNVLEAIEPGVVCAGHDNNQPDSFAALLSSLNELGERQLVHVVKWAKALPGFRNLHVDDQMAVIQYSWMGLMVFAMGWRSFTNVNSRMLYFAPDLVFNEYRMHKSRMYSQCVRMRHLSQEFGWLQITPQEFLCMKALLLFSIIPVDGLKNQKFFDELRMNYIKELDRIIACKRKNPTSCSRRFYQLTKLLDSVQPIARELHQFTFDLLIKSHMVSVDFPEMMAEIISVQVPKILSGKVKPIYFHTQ
Method in brief: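 MDA-kb2, MMTV-luc (AR/GR elements); 3,000 cells/well; cpd + 0.5 nM R1881 final; 16 hr 37C, 0% CO2; ONE-Glo 30 min RT; luminescence.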

[20] = qHTS assay to identify small molecule phospholipidosis (PLD) inducers (AID 1259344; active = well fitted curve in the direction sought with a large enough effect; an effect the other way counts as inactive or inconclusive)
Method in brief: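 Accumulated phospholipid, stained red by LipidTOX during 24 h compound treatment of HepG2 cells at 37 C, is quantified from images as pit number and intensity, normalised per cell using Hoechst-stained nuclei.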

Measured: Potency

CC/C=C\CCOC(C)OCC (configuration not stated)
not listed: [18] | [19] | [20]
inactive: all other assays above

CC(C)NNC(=O)c1ccncc1
not listed: [3] | [7] | [11]
inactive: all other assays above

Nc1ccn([C@@H]2O[C@H](CO)[C@@H](O)C2O)c(=O)n1 (some centres not stated)
not listed: [11] | [17] | [18] | [19]
inactive: all other assays above

O=[N+]([O-])c1cncn1CCN1CCOCC1
not listed: [18] | [20]
inactive: all other assays above

CCC1C(=O)OCC1Cc1cncn1C (configuration not stated)
not listed: [3] | [7] | [11] | [12] | [17] | [19]
inactive: all other assays above

CC(C)(C#N)Nc1nc(Cl)nc(NC2CC2)n1
active: [17] 243 nM
not listed: [2] | [11] | [19] | [20]
inactive: all other assays above

CC(C)(C)c1ccc(-c2ccc(C(C)(C)C)cc2)cc1
not listed: [2] | [11] | [14] | [17] | [20]
inactive: all other assays above

CCCc1nn(C)c2c(=O)[nH]c(-c3cc(S(=O)(=O)N4CCN(C)CC4)ccc3OCC)nc12
not listed: [3] | [4] | [11] | [14] | [17] | [19]
inactive: all other assays above
